# Assay results reported in PubChem BioAssay AID463190 (Sanford-Burnham Center for Chemical Genomics, 2010).
# Screen size: about 330,000 compounds; about 7,300 (2.2%) were called active. This is one part of a sample in which actives are shown more often than they occur.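 How the source made its calls: active means inhibition of at least 40%; inactive means the rest.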
# Experiment: growth inhibition of tim10-1 ts yeast – luminescence, uHTS, primary screen (AID 463190);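 further: mutant grown at 25 °C; 0% = DMSO wells with yeast and 100% = wells holding no yeast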
# Settings: S. cerevisiae tim10-1 ts strain growth, BacTiter-Glo, 24 h; at 20 µM; stronger effect = higher value
row,Structure (SMILES),inhibition
1,Cc1cc(Nc2ccccc2)n(CCC#N)n1,-11.5% (inactive)
2,ONC(=Nc1ccc(Cl)cc1)c1ccccc1Cl,42.6% (active)
3,O=C(c1ccc(S(=O)(=O)c2ccccc2)cc1)N1CCCCCC1,15.7% (inactive)
4,CC1CCN(CCCNC(=O)CN2C(=O)CSc3ccc(S(=O)(=O)N4CCCCC4)cc32)CC1,25.2% (inactive)
5,Cc1ccc(N/C(N)=N/c2nc(C(F)(F)F)cc(C(F)(F)F)n2)cc1,14.4% (inactive)
6,Cc1ccc(S(=O)(=O)NCC(=O)NNC(=O)c2ccc(Br)cc2)cc1C,6.99% (inactive)
7,O=C(N/N=C\c1cccc(Br)c1)c1ccccc1-n1cccc1,57.6% (active)
8,CC(C)(C)CN1CCNC(=O)C1CC(=O)NC1Cc2ccccc2C1 (stereo not given),16.6% (inactive)
9,Cc1ccc(-n2[nH]c(C)c(/C=N/NC(=O)c3cccc([N+](=O)[O-])c3)c2=O)cc1C,6.18% (inactive)
10,COc1cc(SC)ccc1C(=O)NCCOc1ccccc1Cl,20% (inactive)
11,COc1ccc(NC(=O)c2ccccc2[N+](=O)[O-])cc1OC,15.9% (inactive)
12,C=CCn1c(SCc2c(C(=O)OC)sc(N)c2C(=O)OC)nnc1-c1ccc(Cl)cc1,15.3% (inactive)
13,CC1CCCCN1CC(=O)NCc1ccc2c(c1)OCO2 (stereo not given),4.67% (inactive)
14,C/C=C(/C)C(=O)O[C@@H]1c2cc3c(c4c2[C@@]2(CO4)C(=O)C(OC)=C(OC)C=C2C[C@@H](C)[C@H]1C)OCO3,13.3% (inactive)
15,COc1ccc(C(=O)Nc2sc(C)c(C)c2CN2CCOCC2)cc1,34.2% (inactive)
16,O=C(COC(=O)C1CCCO1)Nc1nc(-c2ccc(F)cc2)cs1 (stereo not given),5.58% (inactive)
17,Cc1cc(N)n2nc(-c3ccc(C(C)(C)C)cc3)cc2n1,57% (active)
18,COc1ccc(NC(=O)/C(C#N)=C\c2cc(OC)c(OCc3ccc(C(=O)O)cc3)cc2Br)cc1,26.4% (inactive)
19,CNC(=O)c1csc(-c2ccccc2)n1,8.44% (inactive)
20,COC(C/C=C/C(=O)[C@@H](C)OCc1ccccc1)OC,54.5% (active)
21,COC(=O)N(NC(=O)C(O)(C(C)C)C(C)C)c1ccccc1,-7.63% (inactive)
22,Cc1[nH]n(-c2ccc([N+](=O)[O-])cc2)c(=O)c1C=NCCN1CCN(C(=O)c2ccccc2F)CC1,42.3% (active)
23,CCc1nc(C)cn1S(=O)(=O)c1cc([N+](=O)[O-])ccc1Cl,53.6% (active)
24,Cc1cc(OCC(=O)N2CCN(c3ncccn3)CC2)ccc1Cl,16% (inactive)
25,COc1ccc(C(=O)N2CCC(C(=O)Nc3cccc(C)c3)CC2)cc1OC,-7.58% (inactive)
